# SMARCA2 activ: SMARCA2 function activation, primary screen. MG213 cells, MMTV-luciferase reporter, dexamethasone, overnight. activation, % at 9.1 µM. 370,000 tested, 1% active. AID 652017; in the data active = activation above about 7.8%;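 also: 0% = vehicle wells and 100% = reference activator wells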
# hgDAF-12 ag: hgDAF-12 agonism, primary luciferase screen | HEK293 GAL4-hgDAF12 UAS-luciferase reporter, agonist luminescence; normalized to butyrate control | activation, % at 6.8 µM | 370,000 tested, 1.8% active | AID 687014;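 active = activation above a cutoff set at the mean of all screened compounds plus 3 SD, cut at about 10% in these data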;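 also: 0% = DMSO wells and 100% = sodium butyrate wells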
# hcDAF-12 act: H. contortus DAF-12 activation, primary screen | activation, % at 6.8 µM | HEK293 hcDAF-12 lit1-tk-luc reporter, luminescence; 0% DMSO, 100% Δ7-dafachronic acid | 370,000 tested, 1.4% active;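 active = activation above the mean of all tested compounds plus 3 SD, cut at about 5.5% in these data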;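 also: 100% = response to 3 µM Δ7-dafachronic acid high control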
# ssDAF-12 act: activators of S. stercoralis DAF-12 nuclear receptor; HEK293 ssDAF-12/GRIP1 lit1-tk-luc reporter, luminescence; % of 3 µM dafachronic acid response; activation, % at 6.8 µM; 370,000 tested, 1% active;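 active = activation above the mean over all tested compounds plus 3 SD, cut at about 0.9% in these data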;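 also: 0% = DMSO-only wells and 100% = 3 µM delta7-dafachronic acid wells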
# DAX1 inh: inhibitors of DAX1 repression of SF-1 activated StAR promoter | HEK293T StAR-luciferase reporter, SF-1/DAX-1 repression relief | inhibition, % at 6.8 µM | 370,000 tested, 1.1% active | AID 652010;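 active = inhibition above the mean over all tested compounds plus 3 SD, cut at about 3.6% in these data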;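 also: 0% = DAX-1 cells with DMSO and 100% = cells lacking DAX-1 with DMSO; higher inhibition means more luminescence from relief of DAX-1 repression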
# SMARCA2 conf: SMARCA2 activation, confirmation screen | activation, % at 9.1 µM | AID 652260 | 3,500 tested, 30% active | MG213 cells, MMTV-luciferase with dexamethasone, luminescence, overnight; MG213 cells expressing E1A, Rb sequestered; DMSO wells 0%, reference activator 100% | shares compounds with SMARCA2 activ;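 active = activation above its plate's cutoff, the mean activation of tested wells plus 3 SD, cut at about 7.9% in these data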
# GAL4-VP16 Luc: activates GAL4-VP16 luciferase, flagging SMARCA2 activator hits; shares compounds with SMARCA2 activ; HEK293 GAL4-VP16 pG5luc reporter, luciferase luminescence; scaled: DMSO wells 0%, SAHA wells 100%; activation, % at 9.1 µM; 3,500 tested, 41% active;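 active = activation above the solvent-only control well mean plus 3 SD, averaged across control plates, cut at about 5.2% in these data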
# * = called active by the depositor; / = not tested or not shown. Only some compounds are listed: those with a hit (about 4.2% of all), similar ones and a draw of the others.
SMILES,SMARCA2 activ,hgDAF-12 ag,hcDAF-12 act,ssDAF-12 act,DAX1 inh,SMARCA2 conf,GAL4-VP16 Luc
COc1ccc2c(c1OC)C(=O)OC2Nc1nc(-c2cc3cc(Br)ccc3oc2=O)cs1 (stereo unspecified),9.2*,11*,1,-1,2,12*,7.9*
CN(CCc1ccccn1)C(=O)[C@@H](Cc1ccccc1)NC(=O)[C@H]1O[C@@H](n2ccc(=O)[nH]c2=O)[C@H](O)[C@@H]1O,1,1,-2,-2,-1,/,/
CCCCCCCCN1C(=O)[C@H](CC(=O)N2CCN(C(=O)OCC)CC2)C[C@@]2(C(=O)OCC)CCCC=C12,3,0,-1,-1,0,/,/
COc1ccc2oc(=O)c(C(=O)NC(C)c3ccccc3)cc2c1 (stereo unspecified),-1,-1,-3,-1,0,/,/
CCOc1cc(CNc2ccc(N3CCN(C(C)=O)CC3)cc2)cc(Br)c1OC,8.6*,-1,-1,-2,-1,2,0
CCOC(=O)c1sc(=NC(=O)c2c(F)cccc2F)n(C)c1C,0,3,0,-1,3,/,/
Oc1ccc2ccccc2c1C=NN1CCN(Cc2ccc(Cl)cc2)CC1,-2,1,-1,-1,-1,/,/
Nc1cc(C2CCCC2)nn1-c1ccccc1,9.0*,9,3,-1,1,18*,5
CCOC(=O)C1=C(C)c2ccccc2N(C(=O)OC)C1(C)C(=O)OCC (stereo unspecified),8.1*,0,-2,-1,-2,1,-1
Cc1ccccc1Oc1cc(-n2ncc(Cl)c(Cl)c2=O)ncn1,11*,-2,3,-2,1,-15,2
O=C1NC[C@H](CCCCN2CCN(Cc3ccccc3)C(=O)C2=O)N(CCc2ccc(O)cc2)C1=O,2,-2,-2,-1,0,/,/
Cc1ccc(C(=O)CC(C(=O)O)n2ccc(C)n2)cc1 (stereo unspecified),8.2*,-2,-1,-1,0,-1,0
CC(OC(=O)c1ccc(Br)o1)C(=O)Nc1ccc2c(c1)OCCO2 (stereo unspecified),-4,2,-1,-1,-2,/,/
CCOC(=O)c1ccc(-n2c(CN3CCC(O)CC3)nc3ccc([N+](=O)[O-])cc3c2=O)cc1,19*,-1,-1,0,-1,9.5*,0
CC(C)OC(=O)n1c(=S)oc2ccccc21,4,-1,-2,-2,1,/,/
N#Cc1cccnc1Nc1ccc(Cl)cc1,-4,0,3,0,0,/,/
Cc1cc(CNC(=O)Nc2ccc3c(c2)OCO3)nn1C,1,3,-1,-1,0,/,/
COc1cc(-c2cnc3c(NC=O)cc(-c4ccc(N5CCN(C)CC5)cc4)cn23)cc(OC)c1OC,8.5*,11*,3,0,3,9.3*,14*
O=C1N2Cc3ccccc3C2CS(=O)(=O)N1CCc1ccccc1 (stereo unspecified),3,4,-1,-2,1,/,/
CC1Oc2ccccc2N(CC(=O)Nc2ccc3c(c2)OCO3)C1=O (stereo unspecified),-4,-1,0,-1,-1,/,/
Cc1cccc(NC(=S)NNC(=O)c2csc(C)c2)c1,9.2*,4,1,0,2,8.0*,7.5*
CCCC1CCC2(CC1)CCC2OC(=S)Nc1ccccc1Cl (stereo unspecified),/,2,-2,-1,/,/,/
COC(=O)[C@]12C[C@H](CC(=O)NCCC(C)C)C(=O)N(CCc3ccc(OC)c(OC)c3)C1=C[C@H](COCc1ccccc1)O[C@@H]2C,-2,-3,-2,-1,0,/,/
Cc1noc(C)c1COc1ccc(C(=O)Nc2cccnc2)cc1,-2,0,-2,-2,-1,/,/
C/C=C/C(=O)N1CCc2cc(S(=O)(=O)N(C)Cc3ccco3)ccc21,-4,2,1,-1,-1,/,/
SMILES,SMARCA2 activ,hgDAF-12 ag,hcDAF-12 act,ssDAF-12 act,DAX1 inh,SMARCA2 conf,GAL4-VP16 Luc
COc1ccccc1NC(=O)C/C(C)=N/NC(=O)c1ccccn1,12*,13*,4,0,2,-1,3
CCOCCCNC(=O)C(c1ccccc1)N(Cc1cccs1)C(=O)CNC(=O)c1ccccc1 (stereo unspecified),8.7*,0,-1,-1,-1,-3,1
CC(C)c1ccc(NC(=O)O[C@@H]2CC[C@@]34CCCN3C(=O)CCC[C@H]4C2)cc1,/,1,-2,-2,/,/,/
O=C(Nc1ccccc1)Nc1nccs1,9.0*,3,1,-1,0,4,3
CN(C)Cc1cc(O)c(CN(C)C)cc1O,8.0*,-1,0,-1,0,7,2
CCS(=O)(=O)c1ccc(O)c(NC(=O)COc2ccc(OC)cc2)c1,8.1*,0,-1,-1,0,-2,-1
O=C(Nc1ccc(F)cc1)N[C@@H]1C[C@@H]2O[C@H](CO)CC[C@@H]2O[C@@H]1CCc1ccc(C2=CCCC2)cc1,-3,0,0,-2,-1,/,/
O=C(CS(=O)c1ccc(C(F)(F)F)cc1[N+](=O)[O-])Oc1ccccc1 (stereo unspecified),16*,-3,3,-1,0,-15,4
COc1cc(NC(C)=O)ccc1NC(=O)c1cc2ccccc2o1,2,4,1,-1,1,/,/
CCCc1cc(=O)n2[nH]c(-c3ccc(Br)cc3)cc2n1,8.2*,6,5.6*,1.1*,2,4,9.2*
Cc1nc(Nc2ccc(S(N)(=O)=O)cc2)sc1-c1ccccc1,3,4,-3,-1,0,/,/
O=C(c1cc(-c2cccc(O)c2)on1)N1CCCCCC1,-1,9,4,1,2,/,/
CCC(c1nc2ccccc2[nH]1)n1c(-c2cnccn2)nc2ccccc21 (stereo unspecified),4,-1,-2,1,-1,/,/
CCc1nc2ccc(C(=O)N(C)Cc3ccccc3)cn2c1N(C)Cc1ccc(OC)cc1,9.9*,-1,0,-1,-1,4,1
Cc1cc(Br)ccc1SCC(=O)OCC(O)=C(C#N)c1nc2ccccc2[nH]1,-2,0,4,-1,1,/,/
COc1ccc(/C=C/C(=O)NC(=S)Nc2ccc(S(=O)(=O)Nc3nccnc3OC)cc2)cc1,13*,5,-2,-1,0,1,1
O=C(NCCCc1ccccc1)c1ccc(Br)o1,9.7*,4,-1,-2,1,1,0
O=C(Nc1cccc(C(F)(F)F)c1)C(=O)N1CCCCC1,9.5*,2,0,-2,0,2,3
CC1(C)N=C(N)N=C(N)N1c1ccc(CCCCc2ccccc2)cc1,-7,-14,-4,-2,-6,/,/
